Measured values published in PubChem BioAssay AID2284363 (EPA ToxCast).
Calls of active or inactive are those of the source. How the source made its calls: active means hit-call score of the fitted dose curve at least 0.9, where 1 is the maximum; inactive means score below 0.9.

Target: Nuclear factor erythroid 2-related factor 2 (Homo sapiens) (UniProt Q16236)
Assay: ERF_US_NR_hNFE2L2: Eurofins (ERF) Cell Based Nuclear Translocation LeadHunter Assay for human Transcription Factor Keap1-Nrf2 Agonism
Method: ERF_US_NR_hNFE2L2 is a cell-based, single-readout assay that uses extracted gene-proteins in a cell-line assay. Measurements were taken 6 hours after chemical dosing in a 384-well plate. See Keap1-Nrf2 Human Transcription Factor Cell Based Agonist Nuclear Translocation Assay, DiscoverX.ERF_US_NR_hNFE2L2 is an assay component calculated from the ERF_US_NR_hNFE2L2 assay. It is designed to measure protein fragment complementation using a type of binding reporter as detected by chemiluminescence with fluorimetry technology.Data from the assay component ERF_US_NR_hNFE2L2 was analyzed at the assay endpoint, ERF_US_NR_hNFE2L2, in the positive analysis fitting direction relative to DMSO as the negative control and baseline of activity. Using a type of binding reporter, gain-of-signal activity can be used to understand changes in binding as they relate to gene NFE2L2. To generalize the intended target to other relatable targets, this assay endpoint is annotated to the dna binding intended target family, where the subfamily is basic leucine zipper.
Cells were seeded in a total volume of 20 uL into white walled, 384-well microplates and incubated at 37C overnight prior to testing.For agonist determination, cells were incubated with sample to induce response. Intermediate dilution of sample stocks was performed to generate 5X sample in assay buffer. 5 uL of 5X sample was added to cells and incubated at room temperature for 6 hours. Final assay vehicle concentration was 1%. The results are expressed as a percent efficacy relative to the maximum response of the control ligand.

Sequence of Nuclear factor erythroid 2-related factor 2 (Homo sapiens) (Q16236 whole entry, looked up): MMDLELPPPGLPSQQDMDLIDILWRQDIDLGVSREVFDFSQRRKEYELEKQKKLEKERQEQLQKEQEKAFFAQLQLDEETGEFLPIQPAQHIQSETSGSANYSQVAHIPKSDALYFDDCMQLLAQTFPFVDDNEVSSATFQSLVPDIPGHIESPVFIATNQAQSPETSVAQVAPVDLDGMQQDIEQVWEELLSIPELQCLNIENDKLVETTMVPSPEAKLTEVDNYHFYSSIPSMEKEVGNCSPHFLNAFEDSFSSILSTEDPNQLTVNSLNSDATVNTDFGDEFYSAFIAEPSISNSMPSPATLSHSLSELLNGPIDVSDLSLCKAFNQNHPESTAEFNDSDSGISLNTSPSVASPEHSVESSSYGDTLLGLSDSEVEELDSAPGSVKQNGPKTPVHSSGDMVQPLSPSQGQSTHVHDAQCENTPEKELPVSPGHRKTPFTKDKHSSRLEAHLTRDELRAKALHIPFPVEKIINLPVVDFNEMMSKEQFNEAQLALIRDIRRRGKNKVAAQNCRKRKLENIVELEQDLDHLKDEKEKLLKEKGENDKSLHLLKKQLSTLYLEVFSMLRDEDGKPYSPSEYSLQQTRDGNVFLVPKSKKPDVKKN

Row | Structure (SMILES) | AC50 | outcome
1 | OCCC(F)(F)C(F)(F)C(F)(F)C(F)(F)C(F)(F)C(F)(F)C(F)(F)C(F)(F)F | 1940 nM (active) | 
2 | O=C(O)CCC(F)(F)C(F)(F)C(F)(F)C(F)(F)C(F)(F)F |  | inactive
3 | O=C(O)C(F)(F)C(F)(F)C(F)(F)F |  | inactive
4 | O=C(O)C(F)(F)C(F)(F)C(F)(F)C(F)(F)C(F)(F)C(F)(F)C(F)(F)C(F)(F)Cl |  | inactive
